Measurements: PubChem BioAssay AID1159580 (chemical genetic matrix, 2015)
Hit rate of the full screen: of about 5,500 compounds, about 2,000 (36%) were called active. Roughly 18% stayed inconclusive and do not appear here. Cut-off read from the data, not from the text of the source: active = normalized growth mostly below about 0.91 (no sharp cut-off); inconclusive = no clear call, values can overlap the other calls; inactive = mostly above about 0.92. Some of the results follow.

Assay: chemical genetic growth profiling, strain panel (AID 1159580);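 note: tested at 20 µM; growth read once vehicle control cultures reached saturation at 30 °C; 1 = growth at the plate median or of vehicle wells; lower values mean less growth of the strain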
Settings: growth OD

Measured: normalized growth

CC(=O)Oc1cc(OC(C)=O)c2c(c1)O[C@H](c1ccc(OC(C)=O)c(OC(C)=O)c1)[C@@H](OC(C)=O)C2
inactive: S. cerevisiae deletion strains, locus YJR066W, strain TOR1, active compounds read low 0.934 | S. cerevisiae deletion strains, locus YJR075W, strain HOC1, active compounds read low 1.01 | S. cerevisiae deletion strains, locus YKL009W, strain mrt4, active compounds read low 1.04 | S. cerevisiae deletion strains, locus YKL068W, active compounds read low 0.987 | S. cerevisiae deletion strains, locus YKL085W, strain MDH1 (second series), active compounds read low 0.983 | S. cerevisiae deletion strains, locus YKL085W, strain MDH1, active compounds read low 0.983 | S. cerevisiae deletion strains, locus YKL160W, strain elf1, active compounds read low 1 | S. cerevisiae deletion strains, locus YKL190W, strain CNB1, active compounds read low 0.997 | S. cerevisiae deletion strains, locus YKR001C, strain vps1, active compounds read low 0.97 | S. cerevisiae deletion strains, locus YKR026C, strain gcn3, active compounds read low 0.972 | S. cerevisiae deletion strains, locus YKR091W, strain srl3, active compounds read low 1 | S. cerevisiae deletion strains, locus YLL001W, strain dnm1, active compounds read low 0.992 | S. cerevisiae deletion strains, locus YLL026W, active compounds read low 0.995 | S. cerevisiae deletion strains, locus YLL041C, strain sdh2, active compounds read low 0.997 | S. cerevisiae deletion strains, locus YLR027C, strain aat2, active compounds read low 1.02 | S. cerevisiae deletion strains, locus YLR039C, strain RIC1, active compounds read low 1.04 | S. cerevisiae deletion strains, locus YLR058C, strain SHM2, active compounds read low 1 | S. cerevisiae deletion strains, locus YLR102C, strain apc9, active compounds read low 0.986 | S. cerevisiae deletion strains, locus YLR113W, strain HOG1, active compounds read low 0.966 | S. cerevisiae deletion strains, locus YLR221C, strain rsa3, active compounds read low 1.01 | S. cerevisiae deletion strains, locus YLR258W, strain gsy2, active compounds read low 1 | S. cerevisiae deletion strains, locus YLR262C, strain YPT6 (second series), active compounds read low 0.998 | S. cerevisiae deletion strains, locus YLR262C, strain YPT6, active compounds read low 1.09 | S. cerevisiae deletion strains, locus YLR268W, strain sec22, active compounds read low 0.958 | S. cerevisiae deletion strains, locus YLR320W, strain mms22, active compounds read low 0.977 | S. cerevisiae deletion strains, locus YLR330W, strain CHS5, active compounds read low 0.995 | S. cerevisiae deletion strains, locus YLR342W, strain FKS1 (second series), active compounds read low 0.979 | S. cerevisiae deletion strains, locus YLR342W, strain FKS1, active compounds read low 0.994 | S. cerevisiae deletion strains, locus YLR357W, strain rsc2, active compounds read low 0.992 | S. cerevisiae deletion strains, locus YLR370C, strain arc18, active compounds read low 1.01 | S. cerevisiae deletion strains, locus YLR371W, strain rom2, active compounds read low 0.959 | S. cerevisiae deletion strains, locus YLR384C, strain iki3, active compounds read low 1 | S. cerevisiae deletion strains, locus YLR418C, strain cdc73, active compounds read low 1.03 | S. cerevisiae deletion strains, locus YML016C, strain PPZ1, active compounds read low 0.978 | S. cerevisiae deletion strains, locus YML032C, strain rad52, active compounds read low 1.01 | S. cerevisiae deletion strains, locus YML120C, strain ndi1, active compounds read low 1.01 | S. cerevisiae deletion strains, locus YML124C, strain tub3, active compounds read low 0.981 | S. cerevisiae deletion strains, locus YMR058W, strain fet3, active compounds read low 1 | S. cerevisiae deletion strains, locus YMR078C, strain ctf18, active compounds read low 0.964 | S. cerevisiae deletion strains, locus YMR125W, strain sto1, active compounds read low 0.996 | S. cerevisiae deletion strains, locus YMR129W, active compounds read low 1 | S. cerevisiae deletion strains, locus YMR205C, strain PFK2, active compounds read low 0.972 | S. cerevisiae deletion strains, locus YMR223W, strain ubp8, active compounds read low 1 | S. cerevisiae deletion strains, locus YMR231W, strain pep5, active compounds read low 1 | S. cerevisiae deletion strains, locus YMR307W, strain GAS1, active compounds read low 1.1 | S. cerevisiae deletion strains, locus YNL067W, strain RPL9B, active compounds read low 1 | S. cerevisiae deletion strains, locus YNL071W, strain lat1, active compounds read low 1.01 | S. cerevisiae deletion strains, locus YNL153C, strain GIM3, active compounds read low 1 | S. cerevisiae deletion strains, locus YNL183C, strain NPR1, active compounds read low 0.904 | S. cerevisiae deletion strains, locus YNL209W, strain ssb2, active compounds read low 1 | S. cerevisiae deletion strains, locus YNL233W, strain BNI4, active compounds read low 0.983 | S. cerevisiae deletion strains, locus YNL248C, strain rpa49, active compounds read low 1.01 | S. cerevisiae deletion strains, locus YNL250W, strain rad50, active compounds read low 0.977 | S. cerevisiae deletion strains, locus YNL271C, strain bni1, active compounds read low 0.975 | S. cerevisiae deletion strains, locus YNL298W, strain CLA4, active compounds read low 0.979 | S. cerevisiae deletion strains, locus YNL307C, strain MCK1, active compounds read low 0.98 | S. cerevisiae deletion strains, locus YNL322C, strain KRE1 (second series), active compounds read low 0.997 | S. cerevisiae deletion strains, locus YNL322C, strain KRE1, active compounds read low 0.998 | S. cerevisiae deletion strains, locus YNR049C, strain mso1, active compounds read low 0.995 | S. cerevisiae deletion strains, locus YNR052C, strain pop2, active compounds read low 0.981 | S. cerevisiae deletion strains, locus YOL012C, strain htz1 0.674 | S. cerevisiae deletion strains, locus YOL147C, strain pex11, active compounds read low 1 | S. cerevisiae deletion strains, locus YOR001W, strain rrp6, active compounds read low 0.997 | S. cerevisiae deletion strains, locus YOR061W, strain CKA2, active compounds read low 0.977 | S. cerevisiae deletion strains, locus YOR069W, strain VPS5, active compounds read low 0.989 | S. cerevisiae deletion strains, locus YOR070C, strain gyp1, active compounds read low 1 | S. cerevisiae deletion strains, locus YOR080W, strain dia2, active compounds read low 0.998 | S. cerevisiae deletion strains, locus YOR083W, strain WHI5, active compounds read low 1.01 | S. cerevisiae deletion strains, locus YOR106W, strain vam3, active compounds read low 1 | S. cerevisiae deletion strains, locus YOR136W, strain idh2, active compounds read low 0.965 | S. cerevisiae deletion strains, locus YOR144C, strain elg1, active compounds read low 0.982 | S. cerevisiae deletion strains, locus YOR184W, strain ser1, active compounds read low 0.986 | S. cerevisiae deletion strains, locus YOR231W, strain MKK1, active compounds read low 0.974 | S. cerevisiae deletion strains, locus YOR265W, strain rbl2, active compounds read low 1 | S. cerevisiae deletion strains, locus YOR270C, strain vph1, active compounds read low 0.988 | S. cerevisiae deletion strains, locus YOR290C, strain snf2, active compounds read low 0.961 | S. cerevisiae deletion strains, locus YOR316C, strain cot1, active compounds read low 0.986 | S. cerevisiae deletion strains, locus YPL051W, strain arl3, active compounds read low 1.01 | S. cerevisiae deletion strains, locus YPL055C, strain LGE1, active compounds read low 0.999 | S. cerevisiae deletion strains, locus YPL078C, strain atp4, active compounds read low 1.02 | S. cerevisiae deletion strains, locus YPL106C, strain sse1, active compounds read low 0.996 | S. cerevisiae deletion strains, locus YPL240C, strain hsp82, active compounds read low 0.992 | S. cerevisiae deletion strains, locus YPL241C, strain CIN2, active compounds read low 0.999 | S. cerevisiae deletion strains, locus YPL256C, strain CLN2, active compounds read low 0.974 | S. cerevisiae deletion strains, locus YPR119W, strain clb2, active compounds read low 0.979 | S. cerevisiae deletion strains, locus YPR141C, strain kar3, active compounds read low 0.981 | S. cerevisiae deletion strains, locus YPR163C, strain tif3, active compounds read low 0.994 | S. cerevisiae deletion strains, locus YPR167C, strain met16, active compounds read low 0.978 | S. cerevisiae deletion strains, strain wtn01, active compounds read low 0.951 | S. cerevisiae strains, strain wild type, active compounds read low 0.993
